The nature of assay [1]: inhibitors of TNFa-induced NFkB p65 translocation, primary screen, imaging, HUVEC, MLSMR starter and 10KST1 sets (AID 438;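 active means inhibition above 20% together with a positive visual image hit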;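 further: compound added about 3h40 before a 20 min TNFalpha stimulation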;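 on inhibition: signal is the nuclear over cytoplasmic p65 intensity ratio per well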). The conditions noted are these: HUVEC TNFa-induced p65 nuclear translocation; cell count: measured here: nuclei count (cytotoxicity indicator), at 2.08 µM; inhibition: at 2 µM, stronger effect = higher value, 0% TNFa-plus-vehicle, 100% no-TNFa wells.
Assay [2] can be described thus: inhibitors of mutant huntingtin aggregation, primary screen, imaging, exon1htt(103Q)mCFP cells, high-content imaging (AID 483;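 active means visual image review flags a hit and inhibition of aggregation exceeds 20%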;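 further: compound exposure lasted 3 days before fixation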;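 on nuclei count: percent of the per-plate median nuclei count of sample wells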). As to conditions: exon1htt(103Q)mCFP cell line, aggregate imaging, at 2 µM; inhibition of aggregation: stronger effect = higher value; nuclei count: measured here: cell count, toxicity.
Assay [3] is described as follows: inhibitors of E-selectin induction by TNFa, primary screen, imaging, HUVEC, immunofluorescence, MLSMR starter and 10KST1 sets (AID 487;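 active means visually confirmed hit in the image check and inhibition above 20%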;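 on inhibition: signal is fraction of cell area covered by stained E-selectin grains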;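 on nuclei count: 100% = median nuclei count of all wells on the same plate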). The conditions noted are these: HUVEC TNFalpha-induced E-selectin immunofluorescence imaging, at 2 µM; inhibition: stronger effect = higher value; nuclei count: measured here: cell number, toxicity.
Assay [4] concerns the target Voltage-gated potassium channel subunit beta-2 (Rattus norvegicus) (UniProt P62483). Put plainly: KvBeta enzyme negative modulators, primary screen, biochemical, NADPH fluorescence (AID 622;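 active means fluorescence slope higher than the sample average by over 3 SD, cut at about -0.22 in these data, passing the limit was not always enough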;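 further: slope of raw intensity against log time taken from 70 to 1610 s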). The conditions noted are these: recombinant KvBeta, 4-cyanobenzaldehyde reduction, at 10 µM, stronger effect = higher value.
Assay [5] shares this target. Put plainly: KvBeta positive modulators, primary screen, biochemical, NADPH fluorescence (AID 623).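 Further: fluorescence intensity change per second fitted from 20 to 320 s.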 The conditions noted are these: Recombinant KvBeta, NADPH fluorescence decrease slope, 10 min; at 10 µM; stronger effect = lower value.
For assay [6], the target named is Alpha-2C adrenergic receptor (Homo sapiens) (UniProt P18825). As to the kind of experiment: modulators of alpha2C/GIRK thallium flux, primary screen, cell-based, HEK293 alpha2C/GIRK1/2 (AID 624;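 active means fluorescence slope after compound addition differing from the mean of all screened samples at 99.7% confidence, in either direction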;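 further: slope of fluorescence ratio to pre-addition baseline per second over 15 to 24 s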). As to conditions: thallium flux BTC fluorescence, at 10 µM, actives lie on both sides.
The nature of assay [7]: inhibitors of Sendai virus-induced IRF3 signaling, primary screen, TLR/RLR signaling modifier project, cell-based, Sendai virus stimulus, luciferase, 10K MLSCN set (AID 602276;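 active means inhibition at or above 50% at 10 µM; inactive means inhibition below 50%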;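 further: firefly luciferase from ISG56 promoter only with Renilla not read in this screen; 0% = Sendai virus plus DMSO and 100% = medium plus DMSO without virus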). As to conditions: HEK293 RL24 IRF3 luciferase reporter, at 10 µM, stronger effect = higher value.
Assay [8] is described as follows: inhibitors of poly I:C-induced TLR3 signaling, primary screen, cell-based, poly I:C stimulus, luciferase, 10K MLSCN set (AID 602277;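 active means inhibition of the reporter signal at or above 50%; inactive means inhibition below 50%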). As to conditions: HEK293-TLR3 RL24 IRF3 luciferase reporter, at 10 µM, stronger effect = higher value.

Calls of active or inactive are those of the source.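 How the source made its calls, unless noted: active means NADPH fluorescence slope more negative than the mean of all samples by about 3 SD, 99.7% confidence; inactive means the rest.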

Chain of Alpha-2C adrenergic receptor (Homo sapiens) (P18825 whole entry, looked up): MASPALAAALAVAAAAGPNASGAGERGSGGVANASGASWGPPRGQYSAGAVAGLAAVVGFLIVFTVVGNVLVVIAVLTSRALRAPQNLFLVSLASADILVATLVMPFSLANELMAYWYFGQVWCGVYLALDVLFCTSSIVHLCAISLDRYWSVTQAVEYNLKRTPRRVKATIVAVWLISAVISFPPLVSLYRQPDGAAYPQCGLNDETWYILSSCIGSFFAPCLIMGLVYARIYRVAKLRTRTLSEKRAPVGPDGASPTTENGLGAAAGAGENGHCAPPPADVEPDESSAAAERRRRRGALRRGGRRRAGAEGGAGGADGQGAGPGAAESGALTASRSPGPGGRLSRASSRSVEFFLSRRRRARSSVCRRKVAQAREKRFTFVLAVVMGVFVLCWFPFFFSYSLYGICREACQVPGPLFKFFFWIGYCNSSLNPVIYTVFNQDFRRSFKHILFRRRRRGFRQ
Chain of Voltage-gated potassium channel subunit beta-2 (Rattus norvegicus) (P62483 whole entry, looked up): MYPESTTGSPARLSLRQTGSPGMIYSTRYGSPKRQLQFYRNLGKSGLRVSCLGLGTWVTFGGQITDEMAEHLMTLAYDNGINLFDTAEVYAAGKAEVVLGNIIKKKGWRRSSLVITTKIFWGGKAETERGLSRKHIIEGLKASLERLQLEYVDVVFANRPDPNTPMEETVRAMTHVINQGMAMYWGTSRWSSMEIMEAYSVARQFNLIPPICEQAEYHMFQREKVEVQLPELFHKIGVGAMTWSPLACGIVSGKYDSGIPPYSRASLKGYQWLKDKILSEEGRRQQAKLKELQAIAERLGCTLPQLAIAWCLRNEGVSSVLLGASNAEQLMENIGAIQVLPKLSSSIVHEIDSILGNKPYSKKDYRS

Take `Cc1cc(=O)oc2cc(OCC(=O)OCC(=O)N3CCc4ccccc43)ccc12`: the cell count in assay [1] was 358. Also, the inhibition is 4.7% (inactive) in assay [1], -44.9% (inactive) in assay [3], 11% (inactive) in assay [7] and 16.2% (inactive) in assay [8]. Besides, in assay [2], the inhibition of aggregation was -5% (inactive). Also, the nuclei count in assay [2] is 88.9%; in assay [3] it was 103%. Also, the fluorescence slope in assay [4] is -0.331 (inactive). Further, the NADPH fluorescence slope in assay [5] is -5.7e-05 (inactive). Moreover, the slope in assay [6] is 0.00553 (inactive).
Take `O=C(Cn1cnc2ccccc2c1=O)NCCC(=O)N1CCN(Cc2ccccc2)CC1`: the cell count in assay [1] is 451. The inhibition in assay [1] is -3.8% (inactive); in assay [3] it was -0.7% (inactive); in assay [7], 12.1% (inactive); in assay [8], 24.7% (inactive). Further, in assay [2], the inhibition of aggregation was 31.1% (inactive). The nuclei count in assay [2] came out at 80.5%; in assay [3], 112%. Also, the fluorescence slope in assay [4] is -0.416 (inactive). Further, in assay [5], the NADPH fluorescence slope was -9.6e-05 (inactive). In assay [6], the slope was 0.00528 (inactive).
As to `O=C(O)CSC1CC(=O)N(c2ccc(Cl)c(Cl)c2)C1=O` (stereo not given), the cell count in assay [1] was 754. The inhibition was -2.8% (inactive) in assay [1], 4.8% (inactive) in assay [3], 3.92% (inactive) in assay [7] and 8.23% (inactive) in assay [8]. Besides, the inhibition of aggregation in assay [2] was 11.7% (inactive). Further, the nuclei count in assay [2] was 88.4%; in assay [3] it was 114%. Further, in assay [4], the fluorescence slope was -0.304 (inactive). Further, the NADPH fluorescence slope in assay [5] was -5.1e-05 (inactive). Also, in assay [6], the slope was 0.00566 (inactive).
Regarding `COC(=O)/C=c1\sc2ncnn2c1=O`, in assay [1], the cell count stood at 286. In addition, the inhibition was -11% (inactive) in assay [1], -34.9% (inactive) in assay [3], 18.3% (inactive) in assay [7] and 26.1% (inactive) in assay [8]. Besides, the inhibition of aggregation in assay [2] is 6.6% (inactive). Further, the results for the nuclei count in assay [2] and in assay [3] were 111% and 107%, respectively. In addition, the fluorescence slope in assay [4] is -0.624 (inactive). In addition, in assay [5], the NADPH fluorescence slope is -1.3e-05 (inactive). For the same molecule, the slope in assay [6] was 0.00688 (inactive).
Consider `CCOC(=O)c1cc2ccc(OC)c(OC)c2c(=O)s1`, for which the cell count in assay [1] was 452. Further, the inhibition was 4.9% (inactive) in assay [1], 36.3% (inactive) in assay [3], -11.9% (inactive) in assay [7] and -12.5% (inactive) in assay [8]. For the same molecule, in assay [2], the inhibition of aggregation was -3.4% (inactive). Further, the nuclei count came to 102% in assay [2] and 108% in assay [3]. For the same molecule, in assay [4], the fluorescence slope is -0.396 (inactive). Besides, the NADPH fluorescence slope in assay [5] is -2.4e-05 (inactive). Moreover, the slope in assay [6] was 0.00363 (inactive).
For the molecule `COc1ccccc1N1CCN(Cc2nnnn2CCc2ccccc2)CC1`, in assay [1], the cell count is 497. Besides, the inhibition is -3.1% (inactive) in assay [1], -42.8% (inactive) in assay [3], -6.87% (inactive) in assay [7] and 0.354% (inactive) in assay [8]. Also, the inhibition of aggregation in assay [2] was 2% (inactive). Besides, the results for the nuclei count in assay [2] and in assay [3] were 99.9% and 92%, respectively. In assay [4], the fluorescence slope was -0.565 (inactive). Further, the NADPH fluorescence slope in assay [5] is 8e-05 (inactive). Further, the slope in assay [6] was 0.00514 (inactive).
In the case of `CCCSc1nnc2nc3c(nn12)c1ccccc1n3C`, in assay [1], the cell count was determined as 572. For the same molecule, the inhibition in assay [1] was 4.4% (inactive); in assay [3], 5.3% (inactive); in assay [7] it was 5.91% (inactive); in assay [8] it was 27.8% (inactive). The inhibition of aggregation in assay [2] was -6.3% (inactive). Further, the results for the nuclei count in assay [2] and in assay [3] were 109% and 107%, respectively. Also, in assay [4], the fluorescence slope was -0.519 (inactive). Further, the NADPH fluorescence slope in assay [5] was -6.9e-05 (inactive). For the same molecule, the slope in assay [6] was 0.0026 (inactive).
For `COC(=O)[C@H](CCSC)NC(=O)Nc1cc(C)ccc1C`, the cell count in assay [1] worked out at 476. The inhibition in assay [1] was -7.4% (inactive); in assay [3], -5.7% (inactive); in assay [7], 11.7% (inactive); in assay [8], 31% (inactive). Also, the inhibition of aggregation in assay [2] is 7.6% (inactive). Also, the nuclei count turned out to be 90.6% in assay [2] and 86.5% in assay [3]. In assay [4], the fluorescence slope is -0.616 (inactive). For the same molecule, the NADPH fluorescence slope in assay [5] is -3.2e-05 (inactive). Also, the slope in assay [6] is 0.00712 (inactive).
Turning to `O=C(CN1C(=O)CSC1=O)Nc1ccc(N2CCOCC2)cc1`, in assay [1], the cell count was found to be 700. Also, the inhibition in assay [1] was -1% (inactive); in assay [3] it was -27.8% (inactive); in assay [7] it was -8.99% (inactive); in assay [8], -8.78% (inactive). Moreover, the inhibition of aggregation in assay [2] was 15.2% (inactive). Also, the nuclei count in assay [2] is 110%; in assay [3], 113%. In addition, the fluorescence slope in assay [4] is -0.544 (inactive). Besides, in assay [5], the NADPH fluorescence slope is -2.2e-05 (inactive). Moreover, in assay [6], the slope is 0.00569 (inactive).
In the case of `CC(C)CN(CC(C)C)C(=O)C12CCC(C)(C(=O)C1)C2(C)C` (stereo not given), the cell count in assay [1] is 720. In addition, the inhibition is -10.4% (inactive) in assay [1], -45.3% (inactive) in assay [3], -21.4% (inactive) in assay [7] and -2.9% (inactive) in assay [8]. In addition, the inhibition of aggregation in assay [2] is 13.7% (inactive). For the same molecule, the figures for the nuclei count in assay [2] and in assay [3] were 99.8% and 115%, respectively. The fluorescence slope in assay [4] was -0.452 (inactive). The NADPH fluorescence slope in assay [5] was 0.000106 (inactive). Moreover, the slope in assay [6] is 0.00697 (inactive).

These data come from PubChem BioAssay.
